Hits are enriched below; roughly 6.7% of the tested compounds scored in any of these assays.
T cruzi growth-1: blocks T. cruzi growth in NIH3T3 culture; T. cruzi beta-gal in NIH3T3, GalScreen luminescence, 90 h; 77,000 tested, 5.9% active; inhibition, % at 8.34 µM;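 active = mean inhibition above about 93%, with at least 55% of replicates each passing it, limit read from the data, passing the limit was not always enough; inconclusive = only one of those two conditions holds; inactive = neither condition holds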
C diff growth: inhibitors of Clostridium difficile growth | 86,000 tested, 0.25% active | Clostridium difficile clinical isolate growth, OD600, 24 h; stronger effect = lower value | AID 1259249 | growth activity, negative = inhibition, % at 16 µg/mL (by protocol);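 active = mean growth activity at or below -80% and every replicate also at or below -80%; inconclusive = mean at or below -80% but some replicate above -80%; inactive = mean growth activity above -80%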
Pf Dd2 inh: blocks growth of Plasmodium falciparum Dd2 parasites. P. falciparum Dd2 growth, SYBR Green, 72 h; stronger effect = lower value. activity change, % at 10 µM. 94,000 tested, 2.3% active. AID 1159554; in the data active = activity change below about -80%; inconclusive = no clear call, values can overlap the other calls
T cruzi growth-2: blocks T. cruzi growth in NIH3T3 host cells; shares compounds with T cruzi growth-1; T. cruzi beta-gal in NIH3T3, GalScreen luminescence, 90 h; inhibition, % at 8.35 µM; 5,600 tested, 72% active; AID 651739;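 active = mean replicate inhibition above about 95% and at least 55% of replicates individually reaching it, limit read from the data; inconclusive = only one of the two criteria is met; inactive = neither criterion is met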
T cruzi growth-3: blocks T. cruzi growth in NIH3T3 host cells; shares compounds with T cruzi growth-1; T. cruzi beta-gal in NIH3T3, GalScreen luminescence, 90 h; inhibition, % at 2.09 µM; 5,600 tested, 21% active;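 active = mean inhibition above about 95%, with at least 55% of replicates also reaching it, limit read from the data; inconclusive = meets just one of the two conditions; inactive = meets neither condition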
3T3 cytotox: cytotoxicity in mouse NIH/3T3 fibroblasts; shares compounds with T cruzi growth-1; NIH/3T3 viability, CellTiter-Glo ATP luminescence, 90 h; cytotoxicity (signal decrease), % at 8.35 µM; 5,600 tested, 14% active;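 active = mean signal decrease across replicates above about 35% based on untreated-well scatter, with enough replicates individually passing, limit read from the data; inconclusive = no rule stated though some were filed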
NIH3T3 tox 2: cytotoxicity in mouse NIH/3T3 fibroblasts | AID 651744 | NIH/3T3 viability, CellTiter-Glo ATP luminescence, 90 h | shares compounds with T cruzi growth-1 | inhibition, % at 24.9 µM | 5,600 tested, 56% active;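 active = mean loss of cell viability signal at or above a set limit, and enough replicates individually reaching it; inconclusive = meets only the mean limit or only the replicate share; inactive = meets neither condition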
A number is an active result; - = inactive; ? = inconclusive; . = not tested or not shown; ! = not active in a repeat.

SMILES	T cruzi growth-1	C diff growth	Pf Dd2 inh	T cruzi growth-2	T cruzi growth-3	3T3 cytotox	NIH3T3 tox 2
O=C(C[C@H]1C[C@@H]2c3cc(NC(=O)Nc4ccccc4F)ccc3O[C@@H]2[C@@H](CO)O1)NC1CCCCC1	158.4	-	-	?	-	-	-
COc1ccc(C#Cc2ccc3c(c2)[C@H]2[C@H](CCN2S(=O)(=O)c2ccccc2C)[C@H](CO)N3)cc1	-	-	-	.	.	.	.
C[C@@H]1CCCCO[C@@H](CN(C)C(=O)Nc2ccc(F)cc2)[C@H](C)CN([C@H](C)CO)C(=O)c2cc(NS(=O)(=O)c3ccc(F)cc3)ccc2O1	-	-	-	.	.	.	.
C[C@@H]1CCCCO[C@@H](CN(C)C(=O)Nc2ccc3c(c2)OCO3)[C@H](C)CN([C@@H](C)CO)C(=O)c2cc(NC(=O)NC3CCCCC3)ccc2O1	-	-	-	.	.	.	.
O=C(Cc1ccccn1)N1CC(=O)N2[C@H](CO)[C@H](c3ccc(-c4ccccc4)cc3)[C@@H]2C1	.	-	-	.	.	.	.
COCC(=O)N1CCCCN2[C@@H](CO)[C@@H](c3ccc(-c4ccc(F)cc4)cc3)[C@@H]2C1	-	-	-	.	.	.	.
C[C@@H]1CCCCO[C@H](CN(C)S(=O)(=O)c2ccc(F)cc2)[C@@H](C)CN([C@@H](C)CO)C(=O)c2cc(NS(=O)(=O)c3ccccc3)ccc2O1	-	-	-	.	.	.	.
Cc1ccc(S(=O)(=O)Nc2ccc3c(c2)C(=O)N([C@@H](C)CO)C[C@@H](C)[C@@H](CN(C)C(=O)Nc2ccc4c(c2)OCO4)OCCCC[C@H](C)O3)cc1	.	-	?	.	.	.	.
CCN(C[C@H]1[C@H](c2ccccc2)[C@@H](CO)N1S(C)(=O)=O)C(=O)C1CCCC1	-	-	-	.	.	.	.
Cc1ccc(S(=O)(=O)N(C)C[C@H]2OCCCC[C@H](C)Oc3ccc(NS(=O)(=O)c4ccc(F)cc4)cc3C(=O)N([C@H](C)CO)C[C@H]2C)cc1	116.2	-	-	98.5	-	-	39.6
COc1ccc(CN(C)C[C@H]2OCCCC[C@H](C)Oc3ccc(NC(=O)Nc4ccc(OC)cc4)cc3C(=O)N([C@@H](C)CO)C[C@H]2C)cc1	-	.	-	.	.	.	.
COc1cccc(S(=O)(=O)N(C)C[C@@H]2Oc3ncc(C#Cc4cccc(F)c4)cc3C(=O)N([C@H](C)CO)C[C@@H]2C)c1	110	-	-	102	-	-	33
C[C@@H]1CN([C@H](C)CO)C(=O)c2cc(NC(=O)NC3CCCCC3)ccc2O[C@@H](C)CCCCO[C@H]1CN(C)C(=O)Nc1ccc(F)cc1	.	-	-	.	.	.	.
C[C@@H]1CN([C@H](C)CO)S(=O)(=O)c2ccc(-c3cccnc3)cc2O[C@@H]1CN(C)C(=O)C1CCCCC1	-	-	-	.	.	.	.
COc1ccc(CN(C)C[C@H]2OCCCC[C@@H](C)Oc3ccc(NC(=O)Nc4ccc(OC)cc4)cc3C(=O)N([C@H](C)CO)C[C@@H]2C)cc1	-	.	-	.	.	.	.
C[C@H](CO)N1C[C@H](C)[C@H](CN(C)S(=O)(=O)c2ccc(C#N)cc2)Oc2ncc(C#Cc3cccc(F)c3)cc2C1=O	-	-	-	.	.	.	.
O=C(C[C@H]1CC[C@H]2[C@@H](COC[C@H](O)CN2CCC(F)(F)F)O1)NCc1ccc(Oc2ccccc2)cc1	108	-	.	104	-	-	-
COc1ccccc1S(=O)(=O)N(C)C[C@@H]1OCc2ccccc2-c2c(n(C)c3ccccc23)C(=O)N([C@H](C)CO)C[C@H]1C	-	-	-	.	.	.	.
C[C@@H]1CCCCO[C@@H](CN(C)S(=O)(=O)c2ccccc2)[C@@H](C)CN([C@@H](C)CO)C(=O)c2cc(NS(=O)(=O)c3ccccc3)ccc2O1	-	.	-	.	.	.	.
C[C@@H]1CCCCO[C@H](CN(C)S(=O)(=O)c2cccs2)[C@@H](C)CN([C@H](C)CO)C(=O)c2cc(NC(=O)CCCN(C)C)ccc2O1	-	-	-	.	.	.	.
C[C@H](CO)N1C[C@H](C)[C@@H](CN(C)S(=O)(=O)c2ccc(Cl)cc2)OCCCC[C@H](C)Oc2ccc(NS(=O)(=O)c3ccc(F)cc3)cc2C1=O	-	-	-	.	.	.	.
C[C@H]1CN([C@@H](C)CO)S(=O)(=O)c2ccc(Br)cc2O[C@@H]1CN(C)Cc1ccccc1	97!	-	-	100	-	?	107
O=C(C[C@@H]1CC[C@@H]2[C@H](COC[C@@H](O)CN2Cc2ccc3c(c2)OCO3)O1)Nc1ccc(-c2ccccc2)cc1	102.2	-	-	97.1	-	36.3	50.8
C[C@H](CO)N1C[C@H](C)[C@@H](CN(C)Cc2ccc(C(=O)O)cc2)OCc2ccccc2-c2c(n(C)c3ccccc23)C1=O	-	.	-	.	.	.	.
C[C@@H]1CCCCO[C@H](CN(C)S(=O)(=O)c2ccccc2)[C@@H](C)CN([C@H](C)CO)C(=O)c2cc(NS(=O)(=O)c3ccc(F)cc3)ccc2O1	-	-	-	.	.	.	.
SMILES	T cruzi growth-1	C diff growth	Pf Dd2 inh	T cruzi growth-2	T cruzi growth-3	3T3 cytotox	NIH3T3 tox 2
C[C@@H]1CCCCO[C@@H](CN(C)CC2CCCCC2)[C@@H](C)CN([C@H](C)CO)C(=O)c2cc(NC(=O)Nc3ccc(F)cc3)ccc2O1	117	-	-	100	109	-	103
CC(C)NC(=O)Nc1ccc2c(c1)C(=O)N([C@@H](C)CO)C[C@@H](C)[C@@H](CN(C)C(=O)Nc1ccccc1)OCCCC[C@H](C)O2	-	-	-	.	.	.	.
O=C(Nc1ccccc1)N1C[C@@H]2[C@H](c3ccccc31)[C@H](CO)N2Cc1ccccc1Cl	?	-	-	97	-	-	-
C[C@H]1CN([C@@H](C)CO)C(=O)c2cc(C#Cc3cccc(F)c3)cnc2O[C@@H]1CN(C)C(=O)c1ccccc1F	109.9	-	?	100.5	-	-	-
C[C@@H](NC(=O)C[C@@H]1C=C[C@H](NC(=O)CN2CCOCC2)[C@H](CO)O1)c1ccccc1	-	.	-	.	.	.	.
CC=Cc1ccc2n(c1=O)C[C@@H]1[C@@H](CO)[C@H](C(=O)NCC3CC3)[C@H]2N1C(=O)CC (mixture of isomers)	-	-	-	.	.	.	.
CC(C)C#Cc1ccc2c(c1)O[C@@H](CN(C)Cc1cccnc1)[C@@H](C)CN([C@@H](C)CO)S2(=O)=O	-	-	-	.	.	.	.
C[C@@H]1CN([C@@H](C)CO)C(=O)c2cc(C3=CCCC3)cnc2O[C@@H]1CN(C)C(=O)C1CCOCC1	.	-	-	.	.	.	.
CC=Cc1ccc2n(c1=O)C[C@@H]1[C@@H](CO)[C@H](C(=O)NCCC)[C@H]2N1CC1CC1 (mixture of isomers)	101.9	-	-	-	-	-	-
CCc1cnc(N2[C@H](C#N)[C@@H](c3ccc(C#CCC4CCCC4)cc3)[C@@H]2CO)s1	?	.	-	96	106	-	104
CCCNC(=O)C[C@@H]1C[C@H]2c3cc(NC(=O)C4CCOCC4)ccc3O[C@H]2[C@@H](CO)O1	.	-	-	.	.	.	.
COCC#Cc1ccc2c(c1)O[C@@H](CN(C)CC1CCCC1)[C@H](C)CN([C@H](C)CO)S2(=O)=O	110	-	-	98	-	44	104
C[C@H](CO)N1C[C@H](C)[C@H](CN(C)C(=O)Nc2cccc3ccccc23)OCCCC[C@H](C)Oc2ccc(NC(=O)c3ccccc3)cc2C1=O	-	-	-	.	.	.	.
